According to PubChem BioAssay:
Activity calls are given as the source filed them.

Columns and labels:
[1] = tested on: PRMT1 (protein arginine N-methyltransferase 1); assay: small molecules binding arginine methyltransferase PRMT1 – biochemical, small-molecule microarray, 635 nm fluorescence, primary screen (AID 1088); conditions: higher = more signal;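 also: binding of Prmt1 protein to compounds spotted on small-molecule microarray slides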
[2] = growth effects on S. cerevisiae YJM789 – YJM789 clinical isolate, OD600, 24 h, basal, primary screen (AID 1089); conditions: higher = more signal, called active from +8 up or from −8 down;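 also: growth of clinical yeast isolate S. cerevisiae YJM 789 seeded 1000 cells per well; test concentration not given here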
[3] = S. pombe growth modifiers, basal conditions – strain 972, OD600, 24 h, no modulator, primary screen (AID 1090);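 also: basal condition with compound alone and no growth modifier present; test concentration not given here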; conditions: S. pombe 972 growth, higher = more signal, called active from +8 up or from −8 down
[4] = budding yeast growth modifiers under rapamycin – strain BY4716, OD600, 96 h, primary screen (AID 1091); also: test concentration not given here; conditions: S. cerevisiae BY4716 + rapamycin, higher = more signal, called active from +8 up or from −8 down
[5] = biological target: Torsin-1A-interacting protein 2 (Homo sapiens) (UniProt Q8NFQ8); assay: small molecules binding lysate-expressed LULL1 – cell lysate, human LULL1 lysate, 635/667 nm fluorescence, primary screen (AID 1092); conditions: small-molecule microarray, hLULL1 lysate binding, 635 nm fluorescence; higher = more signal;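 also: probe is lysate of COS7 cells overexpressing human LULL1; score merges per-feature 667 nm fluorescence with signal-to-noise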
[6] = optical density change of DRC41 E. coli – strain DRC41, OD650, 24 h, E. coli filamentation project, primary screen (AID 1093);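 also: MC1000 strain lacking acrAB efflux and sulA so SOS filamentation is blocked; test concentration not given here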; conditions: E. coli DRC41 growth, higher = more signal, called active from +8 up or from −8 down
[7] = probe aLefty2 binding to arrayed compounds – biochemical, biotinylated probe, 635/667 nm fluorescence, primary screen (AID 1094); conditions: small-molecule microarray, higher = more signal;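 also: score merges spot fluorescence near 667 nm with spot signal-to-noise ratio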
[8] = tested on: Noggin (protein binding on small-molecule microarray); assay: small molecules binding Noggin protein – biochemical, 635/667 nm fluorescence, primary screen (AID 1095); conditions: 635 nm fluorescence, higher = more signal;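 also: score merges 667 nm feature fluorescence with signal to noise over triplicate slides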
[9] = biological target: Neurogenic locus notch homolog protein 3 (Homo sapiens) (UniProt Q9UM47); assay: small molecules binding NOTCH3 protein – biochemical, 635/667 nm fluorescence, primary screen (AID 1096); conditions: small-molecule microarray, 635 nm fluorescence, higher = more signal
[10] = probe aEGFR binding to arrayed compounds – biochemical, biotinylated probe, 635/667 nm fluorescence, primary screen (AID 1097); conditions: small-molecule microarray, higher = more signal;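 also: probe is a biotinylated anti-EGFR antibody binding compounds printed on slides; score combines fluorescence near 667 nm and signal to noise of each spot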

Torsin-1A-interacting protein 2 (Homo sapiens), sequence (Q8NFQ8 whole entry, looked up): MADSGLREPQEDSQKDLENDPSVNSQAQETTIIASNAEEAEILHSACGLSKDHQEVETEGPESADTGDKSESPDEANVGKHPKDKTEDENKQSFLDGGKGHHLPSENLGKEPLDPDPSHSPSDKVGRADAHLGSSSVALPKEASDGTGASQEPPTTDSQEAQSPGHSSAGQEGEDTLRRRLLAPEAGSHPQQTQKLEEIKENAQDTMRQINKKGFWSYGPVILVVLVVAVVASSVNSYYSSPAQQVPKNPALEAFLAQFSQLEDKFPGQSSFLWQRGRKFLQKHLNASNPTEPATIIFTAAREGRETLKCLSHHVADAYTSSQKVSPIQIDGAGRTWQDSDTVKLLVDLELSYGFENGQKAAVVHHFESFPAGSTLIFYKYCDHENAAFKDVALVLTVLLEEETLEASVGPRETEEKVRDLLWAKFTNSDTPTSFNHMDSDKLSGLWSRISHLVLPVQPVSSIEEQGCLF
Neurogenic locus notch homolog protein 3 (Homo sapiens), sequence (Q9UM47 whole entry, looked up): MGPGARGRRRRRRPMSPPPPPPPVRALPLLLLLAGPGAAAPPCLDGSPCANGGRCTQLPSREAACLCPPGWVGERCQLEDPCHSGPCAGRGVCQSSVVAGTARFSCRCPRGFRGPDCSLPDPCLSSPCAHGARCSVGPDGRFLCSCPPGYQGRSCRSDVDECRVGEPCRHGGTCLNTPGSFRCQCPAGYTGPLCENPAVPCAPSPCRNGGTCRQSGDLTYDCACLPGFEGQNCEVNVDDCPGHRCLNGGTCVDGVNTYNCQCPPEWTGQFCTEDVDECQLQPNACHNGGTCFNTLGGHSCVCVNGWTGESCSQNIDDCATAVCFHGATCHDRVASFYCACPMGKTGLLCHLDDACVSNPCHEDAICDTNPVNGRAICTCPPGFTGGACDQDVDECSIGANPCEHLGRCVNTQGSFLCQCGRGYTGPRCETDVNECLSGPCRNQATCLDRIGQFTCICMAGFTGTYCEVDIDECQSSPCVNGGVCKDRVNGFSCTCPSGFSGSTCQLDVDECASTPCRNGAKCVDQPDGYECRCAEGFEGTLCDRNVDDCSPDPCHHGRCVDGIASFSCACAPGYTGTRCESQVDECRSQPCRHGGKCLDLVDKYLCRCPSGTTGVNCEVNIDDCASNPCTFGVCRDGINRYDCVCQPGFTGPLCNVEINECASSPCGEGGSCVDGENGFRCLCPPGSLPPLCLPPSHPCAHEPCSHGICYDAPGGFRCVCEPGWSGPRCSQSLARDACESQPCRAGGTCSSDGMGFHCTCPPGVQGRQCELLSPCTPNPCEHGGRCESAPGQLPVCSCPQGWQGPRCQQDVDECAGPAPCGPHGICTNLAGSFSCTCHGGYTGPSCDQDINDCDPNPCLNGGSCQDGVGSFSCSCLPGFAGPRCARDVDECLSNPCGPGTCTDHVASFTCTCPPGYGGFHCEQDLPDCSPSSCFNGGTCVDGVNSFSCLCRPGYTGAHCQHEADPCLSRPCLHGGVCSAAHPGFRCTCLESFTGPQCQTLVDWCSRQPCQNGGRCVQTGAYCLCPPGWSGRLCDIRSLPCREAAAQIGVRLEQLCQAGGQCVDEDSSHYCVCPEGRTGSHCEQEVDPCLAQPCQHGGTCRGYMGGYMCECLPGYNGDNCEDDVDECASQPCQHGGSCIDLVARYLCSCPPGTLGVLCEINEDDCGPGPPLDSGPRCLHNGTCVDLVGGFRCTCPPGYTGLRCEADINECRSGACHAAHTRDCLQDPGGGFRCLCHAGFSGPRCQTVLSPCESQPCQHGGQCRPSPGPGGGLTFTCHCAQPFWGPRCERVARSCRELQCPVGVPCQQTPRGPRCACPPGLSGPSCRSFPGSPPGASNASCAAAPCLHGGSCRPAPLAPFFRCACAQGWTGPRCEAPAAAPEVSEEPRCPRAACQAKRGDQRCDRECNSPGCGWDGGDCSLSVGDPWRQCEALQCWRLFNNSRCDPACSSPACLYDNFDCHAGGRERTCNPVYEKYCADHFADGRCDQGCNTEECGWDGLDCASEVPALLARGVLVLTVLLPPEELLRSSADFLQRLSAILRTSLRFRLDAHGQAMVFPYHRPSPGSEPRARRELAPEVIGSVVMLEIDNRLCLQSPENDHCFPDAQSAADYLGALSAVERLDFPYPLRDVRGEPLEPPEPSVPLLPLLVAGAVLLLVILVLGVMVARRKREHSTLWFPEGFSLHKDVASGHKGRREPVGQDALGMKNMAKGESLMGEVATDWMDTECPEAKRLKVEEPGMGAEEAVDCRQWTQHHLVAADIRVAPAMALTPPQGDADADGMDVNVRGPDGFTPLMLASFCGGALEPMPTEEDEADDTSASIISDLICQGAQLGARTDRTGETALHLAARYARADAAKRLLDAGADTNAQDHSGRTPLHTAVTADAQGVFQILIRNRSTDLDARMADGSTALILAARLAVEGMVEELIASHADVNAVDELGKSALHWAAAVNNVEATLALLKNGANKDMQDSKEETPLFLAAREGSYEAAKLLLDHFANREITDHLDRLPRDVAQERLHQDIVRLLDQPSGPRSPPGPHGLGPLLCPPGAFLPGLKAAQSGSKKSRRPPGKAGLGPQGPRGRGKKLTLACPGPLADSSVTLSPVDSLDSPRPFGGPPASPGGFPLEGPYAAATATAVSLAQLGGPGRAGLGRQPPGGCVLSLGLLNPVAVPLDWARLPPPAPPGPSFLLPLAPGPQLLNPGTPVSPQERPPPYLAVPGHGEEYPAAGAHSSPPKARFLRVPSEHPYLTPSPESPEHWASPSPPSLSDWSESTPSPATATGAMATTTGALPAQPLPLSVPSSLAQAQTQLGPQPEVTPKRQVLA

Row | SMILES | composite z-score [1] | z-score [2] | z-score [3] | z-score [4] | composite z-score [5] | z-score [6] | composite z-score [7] | composite z-score [8] | composite z-score [9] | composite z-score [10]
1 | CN1C(=O)C2C(C1=O)C1C=C(CCCO)C2C(C2CC2)N1C (stereo not given) | 0.74 | -1.39 (inactive) | -0.339 (inactive) | -0.517 (inactive) | 2.52 | -0.797 (inactive) | -0.0812 | -0.21 | -0.312 | -0.0922
2 | COCCOC(=O)N1C(=O)[C@@]2(c3cc(C#CCNC(N)=O)ccc31)[C@H](C(N)=O)[C@H]1C(=O)O[C@H](c3ccccc3)[C@H](c3ccccc3)N1[C@@H]2c1ccc(O)cc1 | 0.46 | 0.898 (inactive) | -0.173 (inactive) | 0.449 (inactive) | 0.634 | 1.19 (inactive) | 0.0362 | 0.173 | -0.564 | -0.0828
3 | CCCCN1CC=CC23O[C@@H]4C=CCCOC(=O)C4[C@H]2C(=O)N(CCO)[C@@H]3C1=O (stereo not given in full) | -0.0141 | -0.207 (inactive) | -0.492 (inactive) | -0.19 (inactive) | -0.248 | 1.5 (inactive) | -0.182 | 0.132 | -0.414 | -0.167
4 | C=C1C(=O)C=C2CN(C(=O)c3ccccc3)[C@@](Cc3ccc(F)cc3)(C(=O)OC)[C@@H]12 | 0.356 | -23.7 (active) | -15.9 (active) | -2.6 (inactive) | 3.47 | -0.57 (inactive) | 0.513 | 0.0319 | 1.05 | 0.0071
5 | COc1ccc(CCNC(=O)[C@@H]2c3ccccc3C(=O)N(C(C)C)[C@H]2c2ccc(CO)cc2)cc1 | -0.592 | 0.342 (inactive) | -0.264 (inactive) | -0.0884 (inactive) | 2.05 | 1.39 (inactive) | 0.0129 | -1.3 | -2.01 | -0.238
6 | COc1c(C)cc(-c2nc(-c3ccccc3)c3c(c2C)CO[Si]3(C(C)C)C(C)C)cc1C | 0.114 | 0.687 (inactive) | 0.104 (inactive) | -0.191 (inactive) | 0.254 | -1.59 (inactive) | 0.074 | 0.323 | 0.566 | -0.0068
7 | C=C(COC)C(=O)CC[C@H](OC(C)=O)c1ccccc1OCCO | 1.39 | 0.556 (inactive) | -2.58 (inactive) | -0.401 (inactive) | -0.323 | 1.32 (inactive) | -0.166 | 0.985 | 0.367 | -0.262
8 | COc1ccc([Si](C)(C)[C@H]2[C@H](CC(=O)N3CCC[C@H]3CO)O[C@@]3(C(=O)N(C)c4c(Br)cc(C)cc43)[C@@H]2C)cc1 | 1.54 | -0.749 (inactive) | -0.108 (inactive) | -0.385 (inactive) | 3.42 | -0.2 (inactive) | 0.412 | 2.05 | 0.498 | 0.459
